# High-throughput results (PubChem)
# TDP1 cell CPT: qHTS for Inhibitors of human tyrosyl-DNA phosphodiesterase 1 (TDP1): qHTS in cells in presence of CPT. chicken DT40 Tdp1-/-;hTDP1 cells + 20 nM CPT, ATP luminescence, 48 h. Potency, µM (doses to about 46.2 µM), for the others: at the top dose activity change, negative = growth inhibition, actives largely listed as inhibitors. 12% of 420,000 active. AID 686979, 2013; also: potency is read from the fitted curve at half-maximal effect; nearly all actives have a fitted effect of over 55% in size
#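 Chicken DT40 Tdp1-/- cells stably complemented with human TDP1 were seeded at 400 cells/well in medium containing 20 nM camptothecin, exposed to pin-transferred compounds, and grown at 37 °C for at least 48 hr. Viability was read as ATP luminescence.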
# HT1080-NT tox: qHTS for induction of synthetic lethality in tumor cells producing 2HG: qHTS for the HT-1080-NT fibrosarcoma cell line. HT-1080-NT fibrosarcoma viability, CellTiter-Glo ATP luminescence, 48 h. Potency, µM (titrated, usually from 46.1 µM), for the others: top-dose activity, negative = less viability, hits mostly cytotoxic. 1.6% of 360,000 active. AID 686970, 2013;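 also: NT is the 2HG producing partner of a matched IDH1 knockdown line; potency is read from the fitted curve at half-maximal effect; 0% = DMSO-treated cells and -100% = media-only wells without cells; nearly all actives have a fitted effect of over 55% in size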
#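 A 48-hour cytotoxicity screen used HT-1080-NT cells plated 2 hours before compound delivery. ATP-based CellTiter-Glo luminescence measured viability, normalized to DMSO and no-cell controls.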
# IL1B secr inh: qHTS for Inhibitors of Inflammasome Signaling: IL-1-beta AlphaLISA Primary Screen | THP-1 LPS/ATP IL-1B secretion, AlphaLISA, 16 h; hits give low values | AID 743279, 2014 | 4.7% of 360,000 active | activity change, % at 57.5 µM; in the data active = activity change below about -50%; inconclusive = mostly about -30% to -49%
#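 Secreted IL-1B measured by AlphaLISA bead assay after 16 h compound exposure of THP-1 cells; compounds (final up to 57.5 uM) added 1 h before LPS (250 ng/mL) and ATP (1.25 mM) stimulation; lower signal means less secretion.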
# TDP1 cell noCPT: qHTS for Inhibitors of human tyrosyl-DNA phosphodiesterase 1 (TDP1): qHTS in cells in absence of CPT | 15% of 420,000 active | DT40 Tdp1-/- hTDP1 cells, no CPT, ATP luminescence, 48 h | Potency, µM (series often up to 46.2 µM), for inactives: at the top dose activity change, negative = growth inhibition, hits mostly inhibitors; also: potency is read from the fitted curve at half-maximal effect; nearly all actives have a fitted effect of over 55% in size
#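 Luminescent ATP content (CellTiter-Glo) served as the growth readout. Knockout chicken DT40 cells expressing human TDP1 were exposed to compounds without camptothecin for a minimum 48 hr at 37 °C.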
# HT1080 IDH1KD tx: qHTS for induction of synthetic lethality in tumor cells producing 2HG: qHTS for the HT-1080-IDH1KD cell line | HT-1080 IDH1 knockdown viability, ATP luminescence, 48 h | Potency, µM (doses to about 46.1 µM), for the others: top-dose activity, negative = toxicity, most hits filed as cytotoxic | 2% of 360,000 active | AID 686971, 2013;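 also: potency is read from the fitted curve at half-maximal effect; 0% = DMSO wells and -100% = cell-free medium wells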
#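 In this qHTS, HT-1080 cells depleted of IDH1 are exposed for 48 h at 37 °C to compound titrations. Toxicity is scored from CellTiter-Glo luminescence, with DMSO as full viability and medium alone as none.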
# An asterisk follows results filed as active; ? = inconclusive; nt = no result given; [ ] = remark or other dose. Most compounds without a hit are left out; they make up all but 19% or so of the library. Unless noted, calls follow the shape of the dose curve; as a rule, active = well fitted curve in the direction sought with a large enough effect; inconclusive = small, poorly fitted or top-dose-only effect, or another doubt; inactive = no such curve, though single readings can be large; an effect the other way counts as inactive or inconclusive. Unless noted, % is scaled to controls: 0 for no effect and ±100 for the full control effect.
SMILES,TDP1 cell CPT,HT1080-NT tox,IL1B secr inh,TDP1 cell noCPT,HT1080 IDH1KD tx
O=C(COC(=O)/C=C/c1ccccc1)NNC(=O)c1ccc([N+](=O)[O-])cc1,1%,5%,-2,-2%,2%
O=C(Nc1ccc(N2CCOCC2)cc1)C1CC(=O)N(c2ccc(F)cc2)C1 (stereo not drawn),1%,9%,2,9%,8%
CCOC(=O)c1ccc(/C=C2\c3ccccc3C(=O)N2c2ccccc2)cc1F,18µM*,-7%,73,?,0%
COc1cc(/C=C2\CCOC2=O)cc(OC)c1OC,25%,21%,-1,6%,7%
COC(=O)[C@H]1Cc2c([nH]c3ccccc23)CN1C(=O)COc1ccc2c(C)cc(=O)oc2c1,-29%[9.04 µM],nt,nt,?,nt
O=C(NNC(=O)C1CC(c2cccnc2)=NO1)Nc1cccc(F)c1 (stereo not drawn),-17%,-1%,-8,10%,-1%
COc1ccc(C2(SCC(N)C(=O)O)c3ccccc3-c3ccccc32)cc1 (stereo not drawn),-8%,?,2,-20%,5%
COc1ccc(O)c(-c2nc(N)nc(N)n2)c1,16µM*,-13%,-98*,18µM*,-10%
COc1cccc2c1C(=O)c1c(O)c3c(c(O)c1C2=O)CC(O)(C(C)=O)CC3OC1CC(N(C)C)C(O)C(C)O1 (stereo not drawn),0.052µM*,?,-101*,0.082µM*,0.73µM*
C[C@@]12C(=O)Nc3cc(F)c(F)cc3C(=O)N1[C@H]1c3ccccc3OC[C@@H]1[C@@H]2c1ccccc1,?,-25%,-63*,18µM*,-25%
Cc1cc(Cl)ccc1NC(=O)NC1CCN(S(=O)(=O)c2ccc(F)cc2)CC1,23µM*,-1%,-7,?,-8%
CCC(=O)Nc1ccc(NC(=O)CSc2nnnn2C(C)C)cc1,-11%,7%,0,3%,5%
COc1ccc(OC)c(NC(=O)c2cccn2-c2nnc(N3CCCCC3)s2)c1,21µM*,nt,nt,?,nt
CCOC(=O)N1CCN(CC(O)COc2ccccc2C(C)(C)C)CC1 (stereo not drawn),?,-4%,1,18µM*,-4%
N#Cc1c(N)n(C2OC(CO)C(O)C2O)c2ncnc(N)c12 (stereo not drawn),0.016µM*,1.3µM*,-102*,0.021µM*,0.52µM*
Cc1cc(OCC(=O)N(Cc2ccco2)C2CCS(=O)(=O)C2)cc(C)c1Cl (stereo not drawn),-27%,-5%,-11,?,-19%
O=C(NNc1c2ccccc2nc2ccccc12)c1ccccc1O,?,?,-12,21µM*,?
CC(C)NC(=O)CSCc1c(Cl)cccc1Cl,?,7%,-8,15µM*,-1%
Cc1nnsc1-c1c(C(=O)Oc2ccccc2)c(C)nn1-c1ccccc1,-22%,-1%,1,?,-8%
Cc1ccc(C2CC(c3cccs3)=NN2C(=O)CSC2=NCCS2)cc1 (stereo not drawn),?,-16%,nt,?,-2%
CC1=C(C(=O)Nc2cccc(C(=O)N3CCN(c4cccc(C(F)(F)F)c4)CC3)c2)SCCO1,15µM*,?,-61*,26µM*,?
COC(=O)[C@]12CCCCC=C1N(Cc1cccc3ccccc13)C(=O)[C@H](CC(=O)NCc1ccc(C)o1)C2,?,-28%,0,21µM*,?
Cc1ccc(Cl)cc1-n1c(SCC(=O)NCCC2=CCCCC2)nc2n[nH]c(C)c2c1=N,?,?,0,-23%,?
CCOC(=O)/C=C/C(=O)OCC(=O)Nc1cccc(Cl)c1Cl,-18%,-4%,-12,?,-11%
Cn1cc(Cl)c(C(=O)N2CCN(c3ncccn3)CC2)n1,1%,17%,4,-4%,15%
